Hits are enriched below; roughly 4% of the tested compounds scored in any of these assays.
TWEAK Fn14 block: blocks TWEAK-Fn14 interaction in a reporter cell assay | TWEAK-stimulated Fn14 reporter cells, luciferase luminescence, 8 h | inhibition, % at 10 µM | 360,000 tested, 2% active | AID 1159606; in the data active = inhibition above about 50%
CF NFkB inh: blocks PAF-induced NF-kB reporter in cystic fibrosis cells. KKLEB NF-kB-GFP reporter, GFP fluorescence overnight. inhibition, % at 5 µM. 360,000 tested, 0.86% active;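 active = at least 50% inhibition at 5 µM, scaled per plate between neutral and stimulator controls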;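 also: PAF is a Pseudomonas aeruginosa culture filtrate used as stimulus; plate controls were PAF-stimulated DMSO wells for no effect and unstimulated DMSO wells for full effect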
Peg3 promoter: inhibitors of Peg3 promoter. inhibition, % at 20 µM. AID 588405. HeLa PEG-Prom luciferase reporter, luminescence, overnight. 360,000 tested, 1.7% active;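 active = inhibition of at least 50% at 20 µM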
HIF-2a block: blocks HIF-2a reporter activity; AID 624352; 360,000 tested, 0.72% active; 786-0 RCC cells HIF-2a reporter, luciferase luminescence, overnight; inhibition, % at 18.8 µM;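 active = inhibition of the luminescence signal of 40% or more relative to plate controls, in a single-dose primary screen at 18.75 µM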
TROY signal inh: TROY signaling inhibition; 360,000 tested, 0.98% active; Q293 LMP1-TROYcd NF-kB luciferase reporter, 4 h; inhibition, % at 10 µM; AID 1347056;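 active = compounds whose plate-normalised and pattern-corrected inhibition of the luciferase reporter signal at the single screening dose is 50% or more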
KKLEB tox: CF airway cell cytotoxicity counter-screen. KKLEB CF airway cells viability, ATPlite luminescence, overnight; active compounds read low; cells stimulated with P. aeruginosa culture filtrate. AID 602141. activity change (cytotoxicity), % at 5 µM. 360,000 tested, 0.36% active;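 active = corrected activity change at or below -50% at 5 µM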
Numbers without * were called inactive; / = no result shown.

SMILES	TWEAK Fn14 block	CF NFkB inh	Peg3 promoter	HIF-2a block	TROY signal inh	KKLEB tox
COC(=O)C1=CN(c2cccc(OCc3ccccc3)c2)C(N)=C(C#N)C1c1ccc(-c2ccccc2)cc1 (configuration not stated)	/	/	/	-8.6	/	/
O=C(C(=O)N1CCCC1)c1c[nH]c2ccccc12	18.4	-7.9	5.1	-6.0	10.6	-8.2
CCOc1ccc(CNC(=O)C2CCCN(S(=O)(=O)N3CCC(C)CC3)C2)cc1OC (configuration not stated)	9.7	1.0	23.9	5.3	13.8	-6.8
Cc1ccc(Cn2ncc3c(N4CCN(Cc5ccc(Cl)cc5)CC4)ncnc32)cc1	56.1*	-0.9	15.0	33.1	25.6	-10.8
N#Cc1cccc2c1-c1ccccc1/C2=N/NC(N)=O	-21.3	-100.9	51.6*	29.9	-24.1	10.2
CCN(CC)c1ccc2c(C)cc(=O)oc2c1	-5.7	6.3	-38.3	-57.5	-40.5	-1.0
CCOC(=O)c1c(N2C(=O)C3C4C=CC(O4)C3C2=O)sc2c1CCCC2 (configuration not stated)	7.1	22.7	51.1*	10.1	1.7	-13.3
NC(=O)NC(=O)COC(=O)/C=C/c1cccc(Br)c1	-4.8	-10.8	6.2	6.0	4.2	10.7
O=C(NCc1ccc(F)cc1)C(c1ccccc1)c1ccccc1	54.3*	-12.5	11.5	21.2	1.0	3.9
O=C(Nc1nnc(SCc2ccc(F)cc2)s1)c1ccccn1	-15.6	-27.3	64.6*	-91.7	32.8	5.2
CCOC(=O)c1c(-n2cnnn2)sc2c1CCCC2	-10.4	8.5	-4.2	2.8	-3.5	-4.8
O=C(C(=Cc1ccc(F)cc1)c1ccccc1)c1ccc(O)cc1	2.6	-19.2	18.0	-18.0	23.1	-0.7
CCOc1ccc(-c2nnc(SCc3nnc(-c4ccccc4)o3)n2-c2ccccc2F)cc1	52.0*	-2.5	-102.2	-81.7	61.1*	9.4
CC(C)C[C@H]1CNC(=S)N1C[C@H]1CCCN1C[C@H](CC(C)C)N1C[C@H](Cc2ccc(O)cc2)N(CCc2ccccc2)C1=S	22.5	45.0	69.2*	-37.3	17.0	-18.7
COc1cc(C)c(/C=C(\C#N)C(=O)Nc2cccc(C)c2)cc1C(C)C	86.3*	-7.0	8.7	8.9	83.8*	1.8
Oc1ccccc1C1NN=C(c2ccccc2)S1 (configuration not stated)	55.5*	9.2	-182.3	-146.2	-21.2	-16.1
O=C1/C(=C/c2cccnc2)CC/C1=C\c1cccnc1	15.3	-20.0	1.9	35.2	7.4	11.9
Cc1sc(NC(=O)CN2CCOCC2)c(C#N)c1C	-7.8	-13.4	4.8	5.8	-12.1	-5.4
COc1ccc(C=CC(=O)c2ccc(OCc3ccccc3)c(OC)c2)cc1OC	-11.9	-22.1	29.6	7.1	-20.1	1.8
O=C1c2ccccc2C(Nc2ccc3c(c2)OCCO3)N1c1ccccn1 (configuration not stated)	62.6*	-37.2	32.0	3.1	46.4	3.7
O=C(NCc1ccc2c(c1)OCO2)c1cnc2ccccn2c1=O	9.6	-24.5	-0.4	-9.0	-19.5	4.3
O=C(O)CSc1cc(NS(=O)(=O)c2cccc([N+](=O)[O-])c2)c2ccccc2c1O	90.7*	72.2*	2.9	14.8	61.5*	-7.2
COc1ccccc1NC(=O)c1sc2ncn(Cc3ccc(C)cc3)c(=O)c2c1C	-52.0	19.6	51.7*	-18.6	12.4	-21.9
Cc1c(CCOC(=O)C23CC4CC(CC(C4)C2)C3)sc[n+]1CC#N	25.5	76.0*	51.1*	1.3	10.5	-63.3*
CCOC(=O)c1c(C)[nH]c(C(=O)NNC(=O)c2ccccc2F)c1C	26.4	20.3	-187.6	-203.4	-17.3	-5.1
SMILES	TWEAK Fn14 block	CF NFkB inh	Peg3 promoter	HIF-2a block	TROY signal inh	KKLEB tox
O=C(COC(=O)Cc1c(Cl)cccc1Cl)NCc1ccccc1	-16.3	5.4	4.1	15.7	6.4	0.8
C=CCOc1c(CNc2cccc(C(=O)O)c2)cccc1OCC	-31.4	-6.2	6.1	-5.6	-67.1	6.9
COC(=O)c1cc(=O)n(-c2ccccc2)c(=Nc2ccccc2)s1	22.8	20.7	32.6	29.9	-5.6	2.8
CC(=O)c1sc(Nc2nc3ccc(F)cc3s2)nc1C	-86.1	-2.1	-266.9	-206.6	-28.3	-5.8
COC(=O)c1ccc(N2CCC(c3cc(-c4ccc(OC)cc4)n[nH]3)CC2)c([N+](=O)[O-])c1	24.7	-0.4	9.2	27.2	9.1	5.7
COc1ccccc1C(CCNCc1ccc(N(C)C)cc1)c1ccc(OC(C)C)cc1 (configuration not stated)	-13.6	0.4	106.9*	2.2	7.1	-1.2
O=C(CC1CC1)Nc1ccc2c(c1)[C@@H]1C[C@H](CC(=O)NC3CCCC3)O[C@@H](CO)[C@@H]1O2	-5.2	22.3	1.8	1.9	-3.6	-12.3
O=S(=O)(NC1C2CC3CC(C2)CC1C3)c1ccccc1 (configuration not stated)	-0.7	12.6	4.3	8.3	10.3	-0.5
CCOC(=O)c1ccc(NC(=O)COc2ccccc2CNCCc2ccccc2)cc1	-13.5	17.6	98.0*	-8.5	-3.4	-17.8
CCC(=O)[C@@]1(C)[C@H](C)C[C@H]2[C@@H]3CCC4=CC(=O)C=C[C@]4(C)[C@H]3[C@@H](O)C[C@@]21C	-3.7	71.6*	9.3	21.9	18.9	39.0
CC1(c2nnnn2-c2ccc3c(c2)OCCO3)CCC(=O)N1Cc1cccnc1 (configuration not stated)	79.1*	/	/	-13.8	57.4*	/
COc1ccc2nc(-c3ccc(F)cc3)sc2c1	75.3*	-7.5	-86.7	-60.5	39.1	-15.4
O=C(NNC(=O)C1CC=CCC1)c1ccccc1O (configuration not stated)	6.2	3.0	-53.7	-64.5	-42.2	1.4
Cc1ccc(/C=N/Nc2nc3ccccc3[nH]2)s1	50.3*	-41.5	-241.3	-190.1	-57.3	4.4
COC(=O)c1c(-c2ccc3ccccc3c2)csc1NC(=O)Cc1ccc(OC)c(OC)c1	65.3*	16.5	41.6	8.5	46.9	-5.7
Nc1ccc(C(=O)NN2C(=O)[C@H](Cl)C2c2ccc(Cl)cc2)cc1 (some centres not stated)	64.6*	90.9*	102.0*	10.9	-23.3	-78.9*
CCN(CC)c1ccc(N=C2C(=O)Nc3ccccc32)cc1	52.1*	-6.1	-16.9	-21.2	27.9	18.3
Oc1c(C=C2N=c3ccccc3=N2)sc(=S)n1-c1ccccc1	14.1	-24.7	1.3	-14.4	-28.6	11.4
Cn1c(NCc2ccccc2)nc2c1c(=O)n(Cc1ccccc1)c(=O)n2C	14.6	8.9	26.8	32.4	0.7	-6.0
O=C(/C=C/c1ccc(Cl)cc1Cl)N1CCN(c2ccc([N+](=O)[O-])c(N3CCOCC3)c2)CC1	31.1	-0.4	12.2	8.0	19.9	-0.7

Source: PubChem BioAssay (Sanford-Burnham Center for Chemical Genomics)
